The full ranking holds about 18,000 sequences; the median of “log2 normalized intensity” is about 0.39, and the highest 2% start at about 6.6. The full list was thinned out, with the highest values kept by preference.

Data on 43 sequences can be found in article PMC10726135, “HNF4α isoforms regulate the circadian balance between carbohydrate and lipid metabolism in the liver”.

In this experiment the target is T1, HNF4alpha2 (COS-7 nuclear extract) (Homo sapiens, UniProt P41235 1-474).
T1 sequence: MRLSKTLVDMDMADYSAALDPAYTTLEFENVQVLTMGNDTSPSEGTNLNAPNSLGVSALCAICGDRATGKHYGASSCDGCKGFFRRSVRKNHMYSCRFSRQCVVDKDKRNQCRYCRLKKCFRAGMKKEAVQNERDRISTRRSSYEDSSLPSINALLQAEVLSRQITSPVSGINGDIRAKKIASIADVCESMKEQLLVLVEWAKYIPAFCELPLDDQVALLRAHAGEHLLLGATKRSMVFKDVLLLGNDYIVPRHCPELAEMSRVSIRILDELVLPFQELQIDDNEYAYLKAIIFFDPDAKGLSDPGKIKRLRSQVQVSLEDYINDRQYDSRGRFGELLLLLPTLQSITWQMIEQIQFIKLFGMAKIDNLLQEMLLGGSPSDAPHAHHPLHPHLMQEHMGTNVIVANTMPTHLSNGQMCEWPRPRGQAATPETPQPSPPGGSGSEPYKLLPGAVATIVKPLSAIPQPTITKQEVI
As to the kind of experiment: protein-binding microarray; COS-7 nuclear extract on double-stranded Agilent 4x180k PBM; binding buffer, salt, pH and temperature not given in the material; high values mean tight binding. The conditions noted are these: chain copies: 2; label: 3' end of strand 1 on the slide; dsDNA, one strand shown. The method in brief: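 Nuclear extracts from COS-7 cells expressing a transiently transfected human HNF4α isoform were put on a custom Agilent SurePrint G3 4x180k array carrying ~44,000 double-stranded ~60-nt test sequences in quadruplicate. Imaging used an Agilent G2565CA scanner at 2-µm resolution. Binding signal is the background-corrected, normalized gProcessedSignal from Agilent software.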
For the sequence “TTAATGTGCTTGTCTGACTGCTGCCAAAGGGCCTAGGGAGATTAGAGTATCGGTCGA”, the binding signal was -0.631 log2 normalized intensity.
For the sequence “TCGAATGGTATGCTAGAGTACTTGGACTTTGCCTAGGGAGATTAGAGTATCGGTCGA”, the binding signal was found to be 6.9 log2 normalized intensity.
For “CGGGTATGTGGGGCGTGTGTTAGACTTTGGGCCTAGGGAGATTAGAGTATCGGTCGA”, the binding signal was 4.22 log2 normalized intensity.
Under “AACTTTGCAGCAGATAATTACCTGGACTCTGCCTAGGGAGATTAGAGTATCGGTCGA” stands 3.6 log2 normalized intensity.
“ATTTGACCCTTGGCCAGGTGCAGTGGCTCAGCCTAGGGAGATTAGAGTATCGGTCGA”: the binding signal was determined as 2.99 log2 normalized intensity.
As to “GAGGCCAGTTTGACCTTTGCATTCTTACCCGCCTAGGGAGATTAGAGTATCGGTCGA”, the binding signal stood at 5.97 log2 normalized intensity.
For “CTTGGACTTTAACCTTTAGATTACTAGGAAGCCTAGGGAGATTAGAGTATCGGTCGA” the value was 6.18 log2 normalized intensity; for “AAGACAGGGGCTATTTCTGACCTTTGCACCGCCTAGGGAGATTAGAGTATCGGTCGA”, 9.65 log2 normalized intensity; for “AGGCAGTCTGTTGACCTTTGGCCAAGGGCAGCCTAGGGAGATTAGAGTATCGGTCGA”, 7.73 log2 normalized intensity.
Under “AACTTCTTCCAATGAAAGGTTAACCTGCTGGCCTAGGGAGATTAGAGTATCGGTCGA” stands 1.36 log2 normalized intensity.
For “TTTTCCTTGGCTGTGCTGCCCTTTGCCCTTGCCTAGGGAGATTAGAGTATCGGTCGA” the value was 7.6 log2 normalized intensity.
“GATGGGCCAGGCAGGACAGTTTTGTGTGTTGCCTAGGGAGATTAGAGTATCGGTCGA”: the binding signal was determined as 1.11 log2 normalized intensity.
Take “ATCTGACCTTTGGTTAACTTCTTAACTTGGGCCTAGGGAGATTAGAGTATCGGTCGA”: the binding signal was 2.97 log2 normalized intensity.
On to “GAGCTCAGTCACAGCAGTGGACTTTGACCTGCCTAGGGAGATTAGAGTATCGGTCGA”, for which the binding signal turned out to be 11.2 log2 normalized intensity.
Under “TTAAGATTTGACCCTTGGCCAGGTGCAGTGGCCTAGGGAGATTAGAGTATCGGTCGA” stands 4.65 log2 normalized intensity; under “ACACACAATAAGGACTTTGGACCGTCTTGTGCCTAGGGAGATTAGAGTATCGGTCGA”, 7.27 log2 normalized intensity; under “TCTGTATGTCTAAGGTTTCTCAGCCCCATCGCCTAGGGAGATTAGAGTATCGGTCGA”, 4.27 log2 normalized intensity.
Take “TTCCAGAGCCTTCAAAGGAAAGCAGGTGTTGCCTAGGGAGATTAGAGTATCGGTCGA”: the binding signal is 0.55 log2 normalized intensity.
For “CAGGGGTCATCAGATAGATGGTCAGTGAACGCCTAGGGAGATTAGAGTATCGGTCGA” the value was 1.44 log2 normalized intensity; for “GGGTCCTGGCAGCACCTGAAGAATTTGGACGCCTAGGGAGATTAGAGTATCGGTCGA”, 1.23 log2 normalized intensity.
Take “AGGTCGCAAGCACTGGCTCTGGGGTCAAAGGCCTAGGGAGATTAGAGTATCGGTCGA”: the binding signal turned out to be 3.1 log2 normalized intensity.
On to “TCTGAAAAAAGCTATCATTTGTCACTTGGAGCCTAGGGAGATTAGAGTATCGGTCGA”, for which the binding signal turned out to be 1.38 log2 normalized intensity.
Under “TTATCTTACATGCCTTATCTGGTTCAAAGGGCCTAGGGAGATTAGAGTATCGGTCGA” stands 2.9 log2 normalized intensity; under “CTCCTCCCTCAGGGATCTTTGCACTTGATGGCCTAGGGAGATTAGAGTATCGGTCGA”, 1.32 log2 normalized intensity; under “CTTCTGTTCAGGAGTTGTCTGTCCAGTTCAGCCTAGGGAGATTAGAGTATCGGTCGA”, 1.56 log2 normalized intensity.
As for “ATATCCCTGAGAGGCCAGTTTGACCTTTGCGCCTAGGGAGATTAGAGTATCGGTCGA”, the binding signal came out at 8.38 log2 normalized intensity.
Under “GAGGGTGGGTTCAAAGGTCAGAAAAAGCTGGCCTAGGGAGATTAGAGTATCGGTCGA” stands 6.66 log2 normalized intensity; under “TGCCTCCTTCAAGGATTAGCAGATAAATCTGCCTAGGGAGATTAGAGTATCGGTCGA”, -0.904 log2 normalized intensity; under “TTTGCAACCTTTGATAACCTACAACCTTCTGCCTAGGGAGATTAGAGTATCGGTCGA”, 0.304 log2 normalized intensity.
For “GAAGGAGCACCAATGACCTTTGACCCTTCTGCCTAGGGAGATTAGAGTATCGGTCGA” the value was 11.1 log2 normalized intensity; for “TTTGAAGTTTAGAGATGCCTATAGGGTCTTGCCTAGGGAGATTAGAGTATCGGTCGA”, 0.736 log2 normalized intensity; for “ATCTCCAAACGAGACTTTGGACTTTGGACTGCCTAGGGAGATTAGAGTATCGGTCGA”, 11.8 log2 normalized intensity.
Turning to “AGATCCGAAGTCTAGGACGTTATCAGCAGGGCCTAGGGAGATTAGAGTATCGGTCGA”, the binding signal was found to be 0.0613 log2 normalized intensity.
Under “AGACTTTTTTTTTCTTAATTGCCCTTTGCCGCCTAGGGAGATTAGAGTATCGGTCGA” stands 4.26 log2 normalized intensity; under “TCTACCTGACCTCCCAAAATTCTTCACATAGCCTAGGGAGATTAGAGTATCGGTCGA”, -0.0778 log2 normalized intensity.
For the sequence “ATGTGGGGAAACTGGACTGTAATTTGTGGTGCCTAGGGAGATTAGAGTATCGGTCGA”, the binding signal was 1.43 log2 normalized intensity.
As to “CATTGATAATTCAGTTTCATTGCACTTTGCGCCTAGGGAGATTAGAGTATCGGTCGA”, the binding signal turned out to be 4.01 log2 normalized intensity.
For “GATTTCATCTAAGGACAAACTTTGTCACTGGCCTAGGGAGATTAGAGTATCGGTCGA”, the binding signal stood at 1.15 log2 normalized intensity.
Under “AAACTTATCTTGTGACCTTTGACTCATTATGCCTAGGGAGATTAGAGTATCGGTCGA” stands 6.43 log2 normalized intensity; under “CTCTCTTTCTTCCCCCACTCCAAGTTCCTTGCCTAGGGAGATTAGAGTATCGGTCGA”, 4.22 log2 normalized intensity; under “TGCGTGTTATCTATGGAACATGGACTTTGAGCCTAGGGAGATTAGAGTATCGGTCGA”, 8.74 log2 normalized intensity.
With “TCTTCCTAGGCAATCCCATGACCTTTGTACGCCTAGGGAGATTAGAGTATCGGTCGA”, the binding signal is 8.78 log2 normalized intensity.
For “CTTTGTGGCAGGAGGAGCTGTTTGACATCCGCCTAGGGAGATTAGAGTATCGGTCGA” the value was 0.0869 log2 normalized intensity.
